PBM binding z-score data for seven sequences are collected here from the supplement of paper PMC6555819.

Test in all cases: PBM binding z-score (relative to random genomic background probes); higher = stronger binding; sequences stand for … in GC…GCGATTGACAGCGTAGAATGAAGG
Assay [1] concerns FXR:RXRa (NR concentration 270 nM, RXRa partner concentration 90 nM). A digest of the protocol: (§1)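 Binding buffer was PBS pH 7.4 with 2% milk, 0.02% Triton X-100, 1 mM DTT, 0.2 mg/mL BSA and 0.4 mg/ml salmon testes DNA. In it, ligand-free nuclear receptor dimers were incubated 1 h on custom Agilent 4×180K protein-binding microarrays carrying double-stranded probes. Antibodies against each partner (one per run) detected binding, and z-scores were calculated against random background probes after regression normalization of scanned fluorescence.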

In assay [2] the test system is LXRa:RXRa (NR concentration 270 nM, RXRa partner concentration 90 nM). A digest of the protocol: as §1
The subject of assay [3] is LXRa homodimer (NR concentration 270 nM). The procedure, abridged: as §1
The subject of assay [4] is LXRb:RXRa (NR concentration 270 nM, RXRa partner concentration 90 nM). The procedure, abridged: as §1
Assay [5] deals with LXRb homodimer (NR concentration 270 nM). A digest of the protocol:
as §1

The test system of assay [6] is PPARa:RXRa (NR concentration 270 nM, RXRa partner concentration 90 nM). A digest of the protocol: as §1
For assay [7], the system named is PPARg:RXRa (NR concentration 180 nM, RXRa partner concentration 90 nM). The procedure, abridged: as §1
The test system of assay [8] is PPARg:RXRa 270nM:90nM, anti-RXR (NR concentration 270 nM, RXRa partner concentration 90 nM). A digest of the protocol: as §1
The subject of assay [9] is PPARg:RXRa 30nM:10nM, anti-RXR (NR concentration 30 nM, RXRa partner concentration 10 nM). A digest of the protocol:
as §1

The subject of assay [10] is PPARg:RXRa 90nM:30nM, anti-RXR (NR concentration 90 nM, RXRa partner concentration 30 nM). The procedure, abridged: as §1
In assay [11] the test system is PPARg:RXRa DBDmut IVT, anti-RXR (DBD mutation: RXRa K156A/R161A, NR concentration 270 nM, RXRa partner concentration 90 nM). A digest of the protocol: as §1
Assay [12] deals with PPARg:RXRa IVT, anti-PPARg (NR concentration 270 nM, RXRa partner concentration 90 nM). The procedure, abridged: as §1
In assay [13] the test system is PPARg DBDmut:RXRa IVT, anti-PPARg (DBD mutation: PPARg1 K132A/R137A, NR concentration 270 nM, RXRa partner concentration 90 nM). A digest of the protocol:
as §1

The subject of assay [14] is PPARg DBDmut IVT, anti-PPARg (DBD mutation: PPARg1 K132A/R137A, NR concentration 270 nM). The procedure, abridged: as §1
Assay [15] concerns PPARg homodimer (NR concentration 180 nM). A digest of the protocol: as §1
Assay [16] deals with PXR:RXRa (NR concentration 270 nM, RXRa partner concentration 90 nM). A digest of the protocol: as §1
Assay [17] deals with PXR homodimer (NR concentration 270 nM). A digest of the protocol: as §1
The test system of assay [18] is RARa:RXR (NR concentration 270 nM, RXRa partner concentration 90 nM). The procedure, abridged: as §1
In assay [19] the test system is RARa homodimer (NR concentration 270 nM). A digest of the protocol: as §1
Assay [20] concerns RARb:RXRa (NR concentration 270 nM, RXRa partner concentration 90 nM). The procedure, abridged:
as §1

For TCTGCTAGGTCAGTTGGTCAGCTATCGAGCTGCC, the PBM binding z-score is 0.915 in assay [1]; 0.538 in [2]; -0.72 in [3]; 0.193 in assay [4]; 0.35 in [5]; 1.26 in [6]. Moreover, the PBM binding z-score in [7] is 0.224; in assay [8], 1.72; in assay [9], 1.21; in assay [10], 1.45; in assay [11], 2.46; in assay [12] it was 3.27. Also, the PBM binding z-score in [13] was 0.301; in assay [14] it was 0.371; in assay [15] it was 0.0545; in assay [16] it was 0.289; in [17] it was -0.818; in [18] it was 0.544. The figures for the PBM binding z-score in [19] and in assay [20] were -1.27 and 3.39, respectively.

For the sequence CTCGACAGGTCGTGCTCAGGTGAGTATACCAAAC, the PBM binding z-score in assay [1] was 0.806; in assay [2] it was 0.431; in [3] it was -0.39; in [4], 0.643; in [5], -0.717; in assay [6], 1.59. Moreover, the PBM binding z-score was 0.0674 in assay [7]; 0.515 in [8]; -0.386 in assay [9]; -0.107 in assay [10]; 0.245 in [11]; 0.534 in assay [12]. Moreover, the PBM binding z-score in assay [13] is -0.84; in assay [14], -0.0221; in assay [15] it was 0.723; in assay [16], 0.437; in assay [17], -0.328; in assay [18] it was 1.08. The PBM binding z-score was -0.81 in [19] and 1.42 in assay [20].

Turning to CCGACTGGGGCAGAAAGGTTAACATACCATCCGG, the PBM binding z-score in [1] was 0.257; in assay [2], 0.795; in assay [3], 0.102; in [4] it was 1.32; in [5] it was -1.1; in assay [6], 2.45. In addition, the PBM binding z-score in assay [7] worked out at 1.92; in assay [8], 2.76; in [9], 1.1; in assay [10] it was 2.38; in [11], 1.78; in assay [12], 2.39. Moreover, the PBM binding z-score is -0.202 in [13]; -1.36 in assay [14]; 1.53 in assay [15]; 1.19 in [16]; -0.126 in assay [17]; 1.95 in assay [18]. Also, the PBM binding z-score in assay [19] is 0.0538; in assay [20], 1.98.

For the sequence TCGAGTAGGTTAGGGGTATTCAGAATGGCGTCGA, the PBM binding z-score in assay [1] is 0.347; in assay [2] it was 0.298; in assay [3] it was -0.105; in [4], 1.01; in [5] it was -0.0483; in [6], 1.66. For the same sequence, the PBM binding z-score in assay [7] came out at 2.37; in [8], 3.55; in [9] it was 2.28; in [10], 2.99; in assay [11] it was 2.5; in assay [12], 2.26. Besides, the PBM binding z-score in [13] was 0.429; in [14], 0.6; in [15], 0.948; in assay [16] it was 0.383; in assay [17] it was 0.362; in assay [18], 0.00419. Moreover, the PBM binding z-score in assay [19] amounted to 0.176; in assay [20] it was 0.589.

In the case of CATACTGGGCCAAAGGTCATTGATTCCAATGCTC, the PBM binding z-score in assay [1] came out at 5.32; in [2], 5.39; in assay [3], 4.2; in assay [4], 5.17; in assay [5] it was 1.29; in [6], 6.71. Moreover, the PBM binding z-score amounted to 11.9 in assay [7]; 10.1 in [8]; 10.1 in assay [9]; 11.1 in assay [10]; 4.86 in assay [11]; 6.31 in assay [12]. Moreover, the PBM binding z-score stood at 1.88 in [13]; 1.07 in assay [14]; 3.77 in assay [15]; 5.52 in [16]; 1.72 in assay [17]; 6.32 in assay [18]. The PBM binding z-score in assay [19] worked out at 1.82; in [20], 4.71.

On to CCTAGTTGGTCAAGGTCGCACACGCTATAGGTAC, for which the PBM binding z-score was 1.28 in assay [1]; 0.906 in assay [2]; 0.275 in assay [3]; 1.18 in [4]; -0.0478 in assay [5]; 1.68 in assay [6]. Besides, the PBM binding z-score in [7] came to 1.15; in assay [8] it was 1.37; in [9], 0.0592; in assay [10] it was 0.958; in assay [11], 1.4; in assay [12], 1.87. For the same sequence, the PBM binding z-score in [13] worked out at 0.308; in assay [14] it was 0.288; in [15] it was 1.55; in assay [16], 1.57; in assay [17] it was 1.04; in assay [18], 1.69. Moreover, the PBM binding z-score in assay [19] came out at 0.482; in assay [20], 2.43.

Turning to TTACCAAGGTGAACGTCGTTGATCCCTCTGTAGA, the PBM binding z-score in [1] is 0.766; in [2] it was 0.802; in assay [3], -0.455; in assay [4], 1.01; in assay [5] it was -0.681; in assay [6] it was 1.99. For the same sequence, the PBM binding z-score in assay [7] is 0.984; in [8], 1.25; in assay [9], 0.514; in assay [10], 1.07; in [11], 2.54; in assay [12], 3.17. Besides, the PBM binding z-score in assay [13] is 0.0811; in assay [14], 1.09; in assay [15] it was 0.021; in assay [16], 0.627; in assay [17], -0.305; in [18], 1.26. The results for the PBM binding z-score in assay [19] and in assay [20] were -0.00319 and 1.77, respectively.
